Test results taken from PubChem BioAssay (EPA / NIEHS).
Values joined by “and” are separate entries in the source; they are usually repeats but may differ in a detail not shown here. Identical values can stand only once. Results filed as inconclusive are left out. Some compounds were tested as several samples or in several runs, with calls that do not always agree. Active and inactive are the calls of the source. The calls were made as follows, unless noted: active = hit-call score of the fitted dose curve at least 0.9, where 1 is the maximum; inactive = score below 0.9.

How the values were obtained:
[1] = IUF_NPC2c_oligodendrocyte_migration_120hr: Leibniz Research Institute for Environmental Medicine (IUF) 120-hour Neural Progenitor Cell Migration Assay for Oligodendrocyte Migration (NPC2c) (AID 2284297);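 also: O4-positive oligodendrocyte migration distance divided by radial glia migration distance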
Summary of the method: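 hNPC spheres (GW 16-19 cortex), PDL/laminin, DMEM/F12 3:1 + 1% N2, 37C. Dosing day 0–5, half feed day 3, DMSO ≤0.1%. Fixed 120 h; O4 ICC + Hoechst, HCI. Readout: mean oligodendrocyte distance from sphere edge / radial glia distance.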

[2] = IUF_NPC2a_radial_glia_migration_120hr: Leibniz Research Institute for Environmental Medicine (IUF) 120-hour Neural Progenitor Cell Migration Assay for Radial Glia Migration (NPC2a) (AID 2284298)
Summary of the method: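 Hoechst-stained nuclei imaged at 120 h; algorithm maps sphere core by densest nuclei, sets migration edge at density threshold, gives radial glia migration distance (um) per well vs DMSO. hNPC spheres (0.3 mm), PDL/laminin, DMEM/F12 3:1 + 1% N2.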

[3] = IUF_NPC2a_radial_glia_migration_72hr: Leibniz Research Institute for Environmental Medicine (IUF) 72-hour Neural Progenitor Cell Migration Assay for Radial Glia Migration (NPC2a) (AID 2284299)
Summary of the method: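 Human fetal cortex (GW 16-19) neural progenitor spheres, 0.3 mm, plated on poly-D-lysine/laminin in N2 differentiation medium with compound from day 0. Radial glia migration distance (um, sphere core edge to migration edge) measured manually in four directions on 72 h brightfield images; well mean used.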

[4] = IUF_NPC2b_neuronal_migration_120hr: Leibniz Research Institute for Environmental Medicine (IUF) 120-hour Neural Progenitor Cell Migration Assay for Neuron Migration (NPC2b) (AID 2284300)
Summary of the method: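 hNPC spheres, PDL/laminin, DMEM:F12 3:1 + 1% N2, 37C/5% CO2; 7 concentrations + solvent control (DMSO ≤0.1%), 5 d exposure, half-feed day 3. Fix 120 h, TUBB3 ICC, HCI: mean neuron migration distance ÷ glia distance.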

[5] = IUF_NPC3_neuronal_differentiation_120hr: Leibniz Research Institute for Environmental Medicine (IUF) 120-hour Neuronal Differentiation Assay (NPC3) (AID 2284301)
Summary of the method: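 Human fetal (GW 16-19) neural progenitor spheres (0.3 mm) plated on poly-D-lysine/laminin in N2 differentiation medium, exposed 120 h at 37C with half-medium renewal day 3; 7 concentrations. TUBB3+ cells as % of Hoechst nuclei, CNN-identified; DMSO baseline.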

[6] = IUF_NPC4_neurite_length_120hr: Leibniz Research Institute for Environmental Medicine (IUF) 120-hour Neuronal Morphology Assay for Neurite Length (NPC4) (AID 2284302)
Summary of the method: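 Human fetal neural progenitor spheres (0.3 mm) plated on poly-D-lysine/laminin in N2 differentiation medium, exposed from day 0 for 120 h with half-medium refresh at day 3, 37C. Mean neurite length (um) of TUBB3-positive neurons from skeletonized immunostaining images; DMSO ≤0.1%.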

[7] = IUF_NPC4_neurite_area_120hr: Leibniz Research Institute for Environmental Medicine (IUF) 120-hour Neuronal Morphology Assay for Neurite Area (NPC4) (AID 2284305; active = hit-call score of the fitted dose curve at least 0.9, where 1 is the maximum)
Summary of the method: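 Human fetal neural progenitor spheres (0.3 mm) plated on poly-D-lysine/laminin in N2 differentiation medium, exposed 120 h (7 concentrations, DMSO ≤0.1%, half-medium refresh day 3). Fixed, TUBB3 immunostained; mean neurite area per neuron by Omnisphero skeletonization.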

[8] = IUF_NPC2-5_cytotoxicity_72hr: Cytotoxicity Assessment at 72 hours in the Leibniz Research Institute for Environmental Medicine (IUF) Neural Progenitor Cell Migration and Differentiation Assay for Cytotoxicity (NPC2-5) (AID 2284306; active = hit-call score of the fitted dose curve at least 0.9, where 1 is the maximum;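 also: LDH release into supernatant measured by resorufin fluorescence marking membrane damage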)
Summary of the method: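 Human fetal primary neural progenitor spheres (0.3 mm) plated on poly-D-lysine/laminin in N2 differentiation medium, exposed from day 0 at 37C. LDH-dependent resazurin-to-resorufin fluorescence in supernatant at 72 h; 7 concentrations, DMSO at most 0.1%.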

[9] = IUF_NPC2-5_cytotoxicity_120hr: Cytotoxicity Assessment at 120 hours in the Leibniz Research Institute for Environmental Medicine (IUF) Neural Progenitor Cell Migration and Differentiation Assay (NPC2-5) (AID 2284307; active = hit-call score of the fitted dose curve at least 0.9, where 1 is the maximum)
Summary of the method: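 hNPC spheres on PDL/laminin, N2 medium, 37C; 7 concs + solvent control, DMSO ≤0.1%; 5-day exposure, half medium changed day 3. LDH in supernatant at 120 h, resazurin→resorufin fluorescence, gain-of-signal.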

[10] = IUF_NPC2-5_cell_number_120hr: Cell Number Assessment at 120 hours in the Leibniz Research Institute for Environmental Medicine (IUF) Neural Progenitor Cell Migration and Differentiation Assay (NPC2-5) (AID 2284308);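 also: count of Hoechst-stained nuclei in migration zone around plated human neural progenitor spheres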
Summary of the method: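 Hoechst-stained nuclei within the migration area were counted by automated high content imaging after 120 h. Single hNPC spheres differentiated on poly-D-lysine/laminin in DMEM/F12 (3:1) with 1% N2, compound present throughout, DMSO ≤0.1%.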

[11] = IUF_NPC2-5_viability_120hr: Viability Assessment at 120 hours in the Leibniz Research Institute for Environmental Medicine (IUF) Neural Progenitor Cell Migration and Differentiation Assay (NPC2-5) (AID 2284312)
Summary of the method: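 Human fetal neural progenitor spheres (0.3 mm) plated on poly-D-lysine/laminin in N2 differentiation medium, exposed 120 h with half-medium refresh at day 3. Viability by alamar blue resazurin fluorescence; 7 concentrations, DMSO max 0.1%.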

[12] = read-out: E-selectin (Homo sapiens) (UniProt P16581); assay: BSK_IMphg_ESelectin: BioMAP Diversity Plus: IMphg Assay for Eselectin Biomarker Activity (AID 2284291); details: primary human endothelial cells with macrophages
Summary of the method: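 Human venular endothelial cell–macrophage co-culture, E-selectin measured by ELISA 24 h after chemical dosing. Signal fitted in the positive direction against DMSO as negative control and baseline.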

[13] = read-out: Interleukin-10 (IL10), IL10 (gene 3586); assay: BSK_IMphg_IL10: BioMAP Diversity Plus: IMphg Assay for Interleukin-10 (IL10) Biomarker Activity (AID 2284294); details: primary human endothelial cells with macrophages
Summary of the method: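 Human venular endothelial cells cocultured with macrophages, dosed 24 h; IL-10 measured by ELISA, activity relative to DMSO. Cytotoxicity assessed in parallel cultures by sulforhodamine B total-protein staining.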

[14] = BSK_IMphg_SRB.Mphg: Macrophage Viability Assessment in the BioMAP Diversity Plus: IMphg Assay (AID 2284295); details: primary human endothelial cells with macrophages
Summary of the method: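 Venular endothelial cells co-cultured with macrophages, read 24 h after dosing. Total protein measured by 0.1% SRB staining after 10% TCA fixation, absorbance at 560 nm. Fitted in positive direction against DMSO baseline.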

[15] = read-out: Thrombomodulin, THBD (gene 7056); assay: BSK_LPS_Thrombomodulin: BioMAP Diversity Plus: LPS Assay for Thrombomodulin Biomarker Activity (AID 2284296); details: primary human HUVEC with PBMC
Summary of the method: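 Human umbilical vein endothelial cells co-cultured with PBMC and stimulated with LPS; cell-surface thrombomodulin measured by ELISA 24 hours after compound. Gain or loss versus DMSO; cytotoxicity checked by SRB staining in parallel cultures.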

CD69, CD69 (gene 969) = assay: BSK_LPS_CD69: BioMAP Diversity Plus: LPS Assay for CD69 Biomarker Activity (AID 2284303); details: primary human HUVEC with PBMC
Summary of the method: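 Human umbilical vein endothelial cells co-cultured with PBMC under LPS stimulation, chemical exposure 24 h; cell-surface CD69 measured by ELISA and fitted in the positive direction versus DMSO.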

IYD (gene 389434) = assay: CCTE_GLTED_hIYD: CCTE's human Iodotyrosine Deiodinase (xIYD) Inhibition Assay, Great Lakes Toxicology and Ecology Division (GLTED) Lab (AID 2284317; active = hit-call score of the fitted dose curve at least 0.9, where 1 is the maximum;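 also: cell-free human IYD enzyme made in baculovirus insect cells; iodide freed from monoiodotyrosine measured by cerium arsenite color change at 420 nm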)
Summary of the method: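 Human IYD expressed in a baculovirus-insect cell system was incubated 3 h with monoiodotyrosine and test chemical. Released iodide, separated on Dowex columns, was quantified by the Sandell-Kolthoff reaction at 420 nm; plates were normalized to MNT and DMSO/NaOH controls.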

[16] = IUF_NPC5_oligodendrocyte_differentiation_120hr: Leibniz Research Institute for Environmental Medicine (IUF) 120-hour Oligodendrocyte Differentiation Assay (NPC5) (AID 2284304; active = hit-call score of the fitted dose curve at least 0.9, where 1 is the maximum;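 also: primary human fetal neural progenitor spheres plated to migrate and differentiate; share of O4-positive cells among Hoechst nuclei found by CNN image analysis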)
Summary of the method: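 hNPC spheres, fetal cortex GW 16-19; PDL/laminin, DMEM:F12 3:1 + 1% N2, 37C/5% CO2; 7 concentrations + solvent control, 5 d exposure, half-change day 3. Readout: %O4+ of Hoechst+ nuclei in migration area, CNN classification; DMSO baseline.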

Measured: AC50

Chain of E-selectin (Homo sapiens) (P16581 whole entry, looked up): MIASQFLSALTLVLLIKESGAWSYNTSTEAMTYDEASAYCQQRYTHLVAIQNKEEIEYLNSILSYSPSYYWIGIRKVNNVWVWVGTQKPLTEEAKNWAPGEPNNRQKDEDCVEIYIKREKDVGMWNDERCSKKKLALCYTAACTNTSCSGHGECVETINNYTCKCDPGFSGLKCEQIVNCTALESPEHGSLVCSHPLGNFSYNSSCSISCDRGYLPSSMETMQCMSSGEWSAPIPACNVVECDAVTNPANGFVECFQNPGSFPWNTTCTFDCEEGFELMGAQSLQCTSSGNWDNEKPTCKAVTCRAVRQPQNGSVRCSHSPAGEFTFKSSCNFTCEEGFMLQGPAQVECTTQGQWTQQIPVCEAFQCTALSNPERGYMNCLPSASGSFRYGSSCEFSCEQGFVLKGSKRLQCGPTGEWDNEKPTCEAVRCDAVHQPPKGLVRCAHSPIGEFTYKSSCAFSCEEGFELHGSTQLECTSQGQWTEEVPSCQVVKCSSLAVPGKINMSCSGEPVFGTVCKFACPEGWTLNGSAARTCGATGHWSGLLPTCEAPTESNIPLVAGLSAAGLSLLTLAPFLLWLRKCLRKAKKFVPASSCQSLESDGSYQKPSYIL

OC[C@@H](O)[C@@H](O)[C@H](O)[C@@H](O)CO
inactive: [1] | [2] | [3] | [4] | [5] | [6] | [7] | [8] | [9] | [10] | [11]

OCC(F)(F)C(F)(F)C(F)(F)C(F)(F)C(F)(F)C(F)F
inactive: [12] | [13] | [14] | [15] | CD69, CD69 (gene 969)
active: [14] 596 nM

O=S(=O)(OCCOC(F)(F)F)C(F)(F)F
inactive: [12] | [13] | [14] | [15] | CD69, CD69 (gene 969)

FC(F)(F)C(F)(F)CNCC(F)(F)C(F)(F)F
active: [15] 0.227 µM
inactive: [12] | [13] | [14] | [15] | CD69, CD69 (gene 969)

CC(C)(C)C(=O)CC(=O)C(F)(F)C(F)(F)C(F)(F)F
inactive: [12] | [13] | [14] | [15] | CD69, CD69 (gene 969)

C=CC(=O)OCC(F)(F)C(F)(F)C(F)(F)C(F)(F)COC(=O)C=C
active: [12] 25.1 µM and 31.3 µM | [13] 24.4 µM and 33.7 µM | [14] 21.5 µM and 51.8 µM | [15] 51.4 µM | CD69, CD69 (gene 969) 8.63 µM and 9.41 µM
inactive: [15]

OCC(F)(F)C(F)(F)C(F)(F)F
inactive: [12] | [13] | [14] | [15] | CD69, CD69 (gene 969)

O=C(O)C=C(C(F)(F)F)C(F)(F)F
inactive: [14] | [15] | CD69, CD69 (gene 969)
active: [12] 20.2 µM and 18 µM | [13] 12.8 µM and 11.3 µM | [15] 1.97 µM

OCC(F)(F)C(F)(F)C(F)(F)C(F)F
inactive: [12] | [13] | [14] | [15] | CD69, CD69 (gene 969)

CCCCC(CC)COP(=O)(O)OCC(CC)CCCC (centres undefined)
inactive: [15] | CD69, CD69 (gene 969)
active: CD69, CD69 (gene 969) 987 nM | IYD (gene 389434) 100 µM

FC(F)(F)C(F)(F)C(F)(F)N(C(F)(F)C(F)(F)C(F)(F)F)C(F)(F)C(F)(F)C(F)(F)F
inactive: [12] | [13] | [14] | [15] | CD69, CD69 (gene 969)

CC(Cc1ccc(O)c(O)c1)C(C)Cc1ccc(O)c(O)c1 (centres undefined)
inactive: IYD (gene 389434)

CCCCCCOC(=O)c1ccccc1O
inactive: [15]
active: CD69, CD69 (gene 969) 39.4 µM and 46.4 µM

FC(F)(F)C(F)(F)C(F)(F)C(F)(F)C(F)(F)C(F)(F)C(F)(F)C(F)(F)CCS
inactive: [12] | [13] | [14] | [15] | CD69, CD69 (gene 969)

CC(CCl)OP(=O)(OC(C)CCl)OC(C)CCl (centres undefined)
inactive: [1] | [2] | [3] | [4] | [5] | [6] | [7] | [8] | [9] | [10] | [11]
active: [16] 5.43 µM

NC(=O)C(F)(F)C(F)(F)C(F)(F)C(F)(F)F
inactive: [12] | [13] | [14] | [15] | CD69, CD69 (gene 969)
